Results as given in PubChem BioAssay AID504847 (National Center for Advancing Translational Sciences (NCATS), 2011).
“And” between values parts separate entries of the source, which are not always exact repeats. Equal entries are not always repeated. In all, about 400,000 compounds went through this assay and about 3,700 (0.93%) were called active. Another 3% or so got no clear call; they are omitted. Shown is part of a subset that was picked to be rich in actives. The source holds several records for some structures; these can differ, active in one and inactive in another. Unmarked numbers belong to inactive results. Calls follow the shape of the dose curve; as a rule, active = well fitted inhibition curve with a large enough effect; inconclusive = small, poorly fitted or top-dose-only effect, or another doubt; inactive = no such curve, though single readings can be large or run the other way.

These compounds were tested against Vitamin D3 receptor (Homo sapiens) (UniProt P11473) (assay: Inhibitors of the vitamin D receptor (VDR): qHTS). Conditions: VDR-SRC2-3 peptide fluorescence polarization, 2 h; max response, negative = inhibition: active compounds read low.
Sequence of Vitamin D3 receptor (Homo sapiens) (P11473 whole entry, looked up): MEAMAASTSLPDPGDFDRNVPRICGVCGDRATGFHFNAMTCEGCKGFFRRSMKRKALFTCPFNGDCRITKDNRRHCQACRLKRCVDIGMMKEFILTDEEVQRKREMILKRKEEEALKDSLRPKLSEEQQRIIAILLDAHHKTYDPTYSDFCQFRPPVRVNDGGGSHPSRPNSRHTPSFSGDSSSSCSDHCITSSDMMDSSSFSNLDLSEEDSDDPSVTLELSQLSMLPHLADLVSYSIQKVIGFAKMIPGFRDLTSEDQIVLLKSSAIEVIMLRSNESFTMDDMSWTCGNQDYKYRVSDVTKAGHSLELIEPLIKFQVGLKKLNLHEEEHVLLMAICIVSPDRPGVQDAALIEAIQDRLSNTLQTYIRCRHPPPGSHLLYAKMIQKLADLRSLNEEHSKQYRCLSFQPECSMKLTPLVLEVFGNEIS
Excerpt: The vitamin D receptor (VDR) is a ligand-activated transcription factor and is partially responsible for the regulation of the endocrine system. This includes the transcriptional regulation of genes involved in the production of the parathyroid hormone (PTH) and the regulation of the blood calcium level. High levels of PHT can cause hypercalcemia in the case of primary and tertiary hyperparathyroidism. The VDR-mediated gene regulation, activated by its ligand 1,25-dihydroxyvitamin D3 (1,25-(OH)2D3), is governed by the recruitment of coactivators. Our hypothesis is that small molecules, with the ability to inhibit the interaction between VDR and certain coactivators, are able to selectively modulate VDR-mediated transcription. Our long term objective is the application these VDR-coactivator inhibitors to study the role of VDR-coactivator binding for specific VDR regulated genes. Ultimately, these molecules can be developed into new treatments for hypercalcemic hyperparathyroidism. No small molecule or non-peptide inhibitors are known for the VDR-coactivator interaction.
In a collaboration between the University of Wisconsin, Milwaukee and the NIH Chemical Genomics Center (NCGC) a HTS-compatible enzymatic assay was developed. The assay uses fluorescence polarization as its read-out to measure the inhibition between VDR and coregulator peptide SRC2-3 exerted by small molecules. This assay was used to screen the NIH Molecular Libraries Small Molecule Repository (MLSMR).
NIH Chemical Genomics Center [NCGC]
NIH Molecular Libraries Probe Centers Network [MLPCN]
Assay Submitter (PI): Alexander Arnold, University of Wilwaukee
Both solutions are kept at 4 deg C and protected from light and dispensed using a Kalypsys dispenser. Then 23nl of compounds and controls are added with Kalypsys pintool. […] Plate is centrifuged at 1000 RPM for 15 seconds to remove any residual bubbles. The plate is then incubate at ambient room temperature for 2 hours.
% is scaled to controls: 0 for no effect and ±100 for the full control effect; potency is read from the fitted curve at half-maximal effect.

SMILES	Potency	max response, negative = inhibition
O=C1CCc2cccc3c2N1CC3		-0.897%
O=C(O)c1cc[c]([Sb](=[O])([OH])[OH])cc1[N+](=O)[O-]		-21.9%
CC(C)(O)c1[se]c2ccccc2c1I		-15.8%
CCC1(c2ccccc2)C(=O)NC(=O)N(C)C1=O (stereo not drawn)		3.76%
c1ccc2c(c1)[I+]c1ccccc1-2		-6.32%
CCCCC/C=C\C/C=C\C/C=C\CCCCCCC(=O)NCCO		-6.07% and 11.4% and 0.788%
COC(=O)c1ccc2[se]c(CC3CCCCC3)c(I)c2c1		3.86%
COC(=O)N1C(c2ccccc2)C1c1ccccc1 (stereo not drawn)		8.84%
CCOC(=O)c1ncn2c1[C@@H]1CCCN1C(=O)c1cc(OC)ccc1-2		-6.26%
CCCCC/C=C\C/C=C\C/C=C\C/C=C\CCCCCC(=O)NCCO	35.5 µM (active)	17.7% and -2.94% and 0.308%
COC1=C[C@]23CCCN2CCc2cc4c(cc2[C@@H]3[C@@H]1O)OCO4		-4.23%
c1ccc(CCCCN2CCC(c3ccccc3)CC2)cc1		6.23% and 8.72%
O=P1(Oc2ccccc2)CC(O)C(O)C(COCc2ccccc2)O1 (stereo not drawn)		-0.629%
Clc1ccc([C@@H]2C[C@H]3CC[C@@H]2N3)cn1		3.4%
CC(=O)OC1C2(CC3N4C(=O)C5(CO)SSC4(CC31O)C(=O)N5C)OC(C)C(C)(C)C2=O (stereo not drawn)	39.8 µM (active)	
CCCCCCCCCCCCCC(=O)O[C@@H]1[C@@H](C)[C@@]2(O)[C@@H](C=C(CO)C[C@]3(O)C(=O)C(C)=C[C@@H]23)[C@@H]2C(C)(C)[C@]12OC(C)=O		3.48%
CCN1C[C@]2(C)CC[C@H](O)[C@@]34[C@@H]5CC6[C@@H](OC)C[C@@](O)([C@@H]5[C@@H]6O)[C@H](C[C@@H]23)[C@H]14		0.208%
Cc1ncsc1CCCl		-5.72% and -13.2% and 18.1%
COC([CH2][Hg])CNC(=O)c1ccccc1OCC(=O)O (stereo not drawn)	5.62 µM (active)	
C/C(=C\C=C/[C@@H](C)C(=O)O)[C@H]1CN[C@H](C(=O)O)[C@@H]1CC(=O)O		-9.05%
CCCCCCCCCCCCN=C(N)N		6.41%
CN(C)C[C@H]1CCCC[C@]1(O)c1cccc(O)c1		1.62%
CN[C@@H]1C[C@H]2O[C@@](C)([C@@H]1OC)n1c3ccccc3c3c4c(c5c6ccccc6n2c5c31)C(=O)NC4		1.57% and -1.64%
Cc1cccc2c3c(ccc12)C1=C(C(=O)C3=O)C(C)CO1 (stereo not drawn)	5.62 µM (active)	

SMILES	Potency	max response, negative = inhibition
COc1ccc2[nH]cc(CCNCc3ccc(Br)cc3)c2c1		5.83%
COc1cc2c(cc1OC)[C@@H]1C(=O)c3ccc(O)c(CC=C(C)C)c3OC1CO2 (stereo partly drawn)		10.7%
CCOC(=O)C(O)(c1ccc(NC(=O)c2ccco2)c(OC)c1)C(F)(F)F (stereo not drawn)		9.73%
CC(=O)c1c(O)c(C)c(O)c(Cc2c(O)c3c(c(C(=O)/C=C/c4ccccc4)c2O)OC(C)(C)C=C3)c1O	14.1 µM (active) and 8.91 µM (active) and 39.8 µM (active)	
CO[C@@H]1C[C@@H](C[C@H]2CC[C@H](C)[C@@H]([C@@H](C)C(=O)O)O2)O[C@]2(O[C@](C)([C@H]3CC[C@@](C)(C4OC([C@H]5O[C@@](O)(CO)[C@H](C)C[C@@H]5C)C[C@@H]4C)O3)C[C@H]2C)[C@@H]1C (stereo partly drawn)		10.2%
C=CCSSCC=C	20 µM (active)	
Fc1ccc(C(OCCN2CCN(C/C=C\c3ccccc3)CC2)c2ccc(F)cc2)cc1		-15.8%
C=CCN(CC=C)C(=O)Nc1ccc(OCC)cc1		-2.13%
Cc1cc(C=C2C(=O)NC(=O)NC2=O)c(C)n1-c1ccncc1		-27.9%
O=C(O)CCn1cc(C=C2C(=O)NC(=S)NC2=O)c(-c2cccc(Br)c2)n1	25.1 µM (active)	
COc1cc(Cn2c(N)c(C(=O)NCc3ccco3)c3nc4ccccc4nc32)cc(OC)c1OC	79.4 µM (active)	
N#CC(C#N)=Cc1cc(O)c(O)c([N+](=O)[O-])c1	44.7 µM (active)	
CC(C)(c1ccc(OC[C@@H]2CO2)cc1)c1ccc(OC[C@H]2CO2)cc1		4.79%
Cc1cccc(Cn2cccc(C(=O)Nc3ccc4c(c3)OCCO4)c2=O)c1		10.5%
N[C@H](Cc1o[nH]c(=O)c1Cl)C(=O)O		3.74%
CNC(C)[C@@H](O)c1ccccc1 (stereo partly drawn)		2.28%
Cc1nnc(NC(=O)c2cccn(Cc3cccc(F)c3)c2=O)s1		12.7%
CCCCC/C=C\C/C=C\C/C=C\C=C\[C@H](CCCC(=O)O)OO		7.28% and 4.32%
CC(=O)c1c(O)c(C)c(O)c(Cc2c(O)c3c(c(C(=O)/C=C\c4ccccc4)c2O)OC(C)(C)C=C3)c1O	35.5 µM (active)	
COc1ccc2c3c1OC1CC(O)C=C[C@@]31CCN(C)C2 (stereo partly drawn)		-3.65%
CCCCCCCCc1[se]c2ccccc2c1Br		0.449%
CC(=O)[O][Sn]([c]1ccccc1)([c]1ccccc1)[c]1ccccc1	2.24 µM (active)	
C[C@@]12CCC3C(CC[C@@H]4CC(O)CC[C@@]34C)C1CCC2O (stereo partly drawn)		-4.26%
